# Screening data as filed in PubChem BioAssay.
# FMDV antiviral = antivirals against foot and mouth disease virus; FMDV antiviral cell-based qHTS; Potency, µM (series often up to 57.9 µM), for the others: at the highest dose activity change, negative = inhibition, most hits filed as inhibitors; 410,000 compounds, 1.2% hits; calls by dose curve; tested in HEK293T cells; also: read-out not given here; potency is read from the fitted curve at half-maximal effect; nearly all actives have a fitted effect of over 45% in size
# Sm TGR block = S. mansoni TGR enzyme inhibition; 360,000 compounds, 3% hits; purified TGR, DTNB reduction, TNB absorbance 405 nm; Potency, µM (doses to about 114 µM), for inactives: top-dose activity change, negative = inhibition, usual class: inhibitors; Q962Y6; AID 485364; also: potency is read from the fitted curve at half-maximal effect; nearly all actives have a fitted effect of over 60% in size
#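 Kinetic colorimetric format: TGR-catalysed, NADPH-driven DTNB reduction monitored via TNB absorbance. Enzyme dispensed at 20 nM; compound exposure 15 min at room temperature before reaction start.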
# Vaccinia mCherry = inhibitors of vaccinia virus infection (mCherry reporter signal). Vaccinia virus mCherry reporter infection, fluorescence. Potency, µM (highest dose often 36.5 µM), without a hit: top-dose activity change, negative = inhibition, usual class: inhibitors. 310,000 compounds, 0.63% hits; calls by dose curve; tested in A549 cells; also: potency is read from the fitted curve at half-maximal effect; nearly all actives have a fitted effect of over 35% in size
# HCV inhibitor = blocks hepatitis C virus. Huh7.5.1 HCVcc-Cre infection, luciferase reporter, 44 h. Potency, µM (doses to about 41.8 µM), for the others: at the top dose activity change, negative = inhibition, hits mostly inhibitors. 340,000 compounds, 3.4% hits; also: potency is read from the fitted curve at half-maximal effect
#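 Infectious HCVcc-Cre (~0.5 moi) was added to cells just after compound, with cells seeded 4 h earlier at 1,000 per well. Luciferase activity after 44 h culture reported infection; substrate was incubated 15 min at room temperature before reading.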
# HCMV inh = inhibitors of human cytomegalovirus | HFF cells, HCMV-luciferase reporter, 72 h; active compounds read low | activity change, negative = inhibition, % at 57.5 µM | 410,000 compounds, 4.5% hits; in the data active = activity change below about -60%; inconclusive = no clear call, values can overlap the other calls; inactive = above about -39%
#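 Luciferase read-out from HCMV-luciferase-infected HFFs (MOI 1 PFU/cell) 72 h post infection at 37C; compounds added after 16 h cell attachment; activity normalized between buffer-only basal and Salinomycin (10uM) inhibitor controls.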
# VACV Venus inh = vaccinia inhibition (Venus reporter); AID 720580; Vaccinia virus Venus reporter expression, fluorescence; 330,000 compounds, 0.46% hits; Potency, µM (top dose mostly 36.5 µM), without a hit: at the top dose activity change, negative = inhibition, actives largely listed as inhibitors; calls by dose curve; tested in A549 cells; also: potency is read from the fitted curve at half-maximal effect; nearly all actives have a fitted effect of over 30% in size
# Active calls of the source: *; i = inactive; ? = inconclusive; . = not tested or not shown; ! = not active in a repeat. Sampled rows, rich in hits. Any-hit rate of the full collection: about 9.3%. Unless noted, calls follow the shape of the dose curve; as a rule, active = well fitted curve in the direction sought with a large enough effect; inconclusive = small, poorly fitted or top-dose-only effect, or another doubt; inactive = no such curve, though single readings can be large; an effect the other way counts as inactive or inconclusive. % is scaled to controls: 0 for no effect and ±100 for the full control effect.
SMILES,FMDV antiviral,Sm TGR block,Vaccinia mCherry,HCV inhibitor,HCMV inh,VACV Venus inh
COc1ccc(CCNC(=O)/C=C\c2ccccc2)cc1OC,0%,7%,-14%,-5%,?,-12%
O=C(NCCNc1cc(Cl)ccc1[N+](=O)[O-])c1ccco1,25%,-5%,-16%,-19%,-75*,-14%
COc1ccc(OC)c(C(=O)CN2C(=O)NC(C)(c3ccccc3)C2=O)c1 (stereo unspecified),-12%,-1%,-27%,2%,-61*,-23%
Cc1cc(-c2ccc(C)c(S(=O)(=O)Nc3ccc(C)c(N(C)C)c3)c2)on1,45%,-6%,-14%,.,0,-16%
O=C(Nc1ccc2c(c1)CCCN2C(=O)c1cccs1)c1cccc(C(F)(F)F)c1,?,1%,-1%,.,-70*,-17%
CCC(=O)N1CCN(c2ccc(NC(=O)COc3ccccc3[N+](=O)[O-])cc2)CC1,28µM*,-18%,.,11µM*,-21,.
CC(C)(C)OC(=O)C[C@@H]1C/C=C\C[C@H](CC(=O)NCCO)C(=O)N[C@@H](Cc2ccccc2)COC1=O,-2%,.,i,6%,-18,-3%
CC(=O)c1ccccc1OC(=O)c1ccc([N+](=O)[O-])o1,-4%,16µM*,-22%,0%,106,-11%
COCCNC(=O)c1cc2c(c(-c3cccc(-c4cccc(OC)c4)c3)n1)[C@H](CCO)N(S(=O)C(C)(C)C)C2 (stereo partly specified),-11%,.,6%,.,-20,-10%
O=C(COc1ccccc1-c1nnc(-c2ccccc2)o1)Nc1ccc(Br)cc1F,-2%,3%,-5%,.,14,-25%
O=C(NCC1CCN(Cc2cccc(F)c2)CC1)c1cc2ccc3cccnc3c2[nH]1,-25%,5%,-17%,.,-4,-17%
Cc1ccc(CSCCNC(=O)c2ccc(Cl)c(S(=O)(=O)N3CCOCC3)c2)cc1,?,-18%,.,22µM*,-39,.
CS(=O)(=O)c1ccc(N)c(SSc2cc(S(C)(=O)=O)ccc2N)c1,4%,-4%,i,-12%,-82*,-6%
O=C(NCCNc1ccc([N+](=O)[O-])cc1)c1ccco1,2%,-6%,-9%,7%,-8,2%
Cc1cc(Nc2ccc([N+](=O)[O-])cc2)nc2ccccc12,0%,.,-9%,?,?,-9%
Cc1ccc(NS(=O)(=O)c2ccc(C(=O)N3CCN(c4ccccn4)CC3)cc2)cc1,18µM*,?,.,?,?,-27%
Cc1ccsc1C(=O)NNC(=O)c1csc(N2CCOCC2)n1,-11%,1%,-10%,-2%,-5,-6%
CCN(c1ccccc1)S(=O)(=O)c1ccc(Cl)c(C(=O)NC2CCN(Cc3ccccc3)CC2)c1,?,.,?,?,-70*,?
O=C(Cn1cnc2cc([N+](=O)[O-])ccc2c1=O)Nc1cccc(S(=O)(=O)N2CCOCC2)c1,-3%,5%,-2%,?,-12,-8%
CCOC(=O)C1CCN(C(=O)Cn2ncc3c([nH]c4ccccc43)c2=O)CC1,-29%,-4%,-14%,14%,-68*!,-4%
Cc1ccc2cc(CN(Cc3nnnn3Cc3ccco3)CC3CCCO3)c(=O)[nH]c2c1C (stereo unspecified),4%,18µM*,i,-18%,0,4%
O=C1OC(c2ccc(F)cc2)=C/C1=C\c1ccc([N+](=O)[O-])o1,.,4µM*,.,.,.,.
COc1ccc(CC(C)CC(=O)NCCc2ccc(OC)c(OC)c2)cc1 (stereo unspecified),-6%,-10%,.,?,-61*,.
CC(=O)c1ccc(N2CCN(C(=O)c3cccc(Oc4ccccc4)c3)CC2)cc1,-21%,0%,-12%,-29%,-1,-24%
Oc1ccc(Cc2ccccc2Cl)c(O)c1,?,.,-27%,-10%,-5,-15%
